Assay results from PubChem BioAssay (NCATS).
Values joined by “and” are separate entries in the source; they are usually repeats but may differ in a detail not shown here. Identical values can stand only once. Records with an inconclusive call do not appear. The source holds several records for some structures; these can differ, active in one and inactive in another. Active and inactive are the calls of the source. Unless noted, the call rests on the fitted dose curve; in most records, active means well fitted curve in the direction sought with a large enough effect; inconclusive means small, poorly fitted or top-dose-only effect, or another doubt; inactive means no such curve, though single readings can be large; an effect the other way counts as inactive or inconclusive.

Key:
[1] = target: Cellular tumor antigen p53 (Homo sapiens) (UniProt P04637); assay: Primary qHTS for small molecule compounds that upregulate eGFP-tagged delta133p53alpha (in N-terminal) cells. (AID 2060322); details: NCI-H358 eGFP-delta133p53alpha fluorescence, 24 h; activation: stronger effect = higher value;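 further: cells pre-induced with doxycycline then dosed without doxycycline; series mostly up to about 56 µM; 0% = DMSO vehicle and 100% = reference activator; nearly all actives have a fitted effect of over 75% in size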
Chain of Cellular tumor antigen p53 (Homo sapiens) (P04637 whole entry, looked up): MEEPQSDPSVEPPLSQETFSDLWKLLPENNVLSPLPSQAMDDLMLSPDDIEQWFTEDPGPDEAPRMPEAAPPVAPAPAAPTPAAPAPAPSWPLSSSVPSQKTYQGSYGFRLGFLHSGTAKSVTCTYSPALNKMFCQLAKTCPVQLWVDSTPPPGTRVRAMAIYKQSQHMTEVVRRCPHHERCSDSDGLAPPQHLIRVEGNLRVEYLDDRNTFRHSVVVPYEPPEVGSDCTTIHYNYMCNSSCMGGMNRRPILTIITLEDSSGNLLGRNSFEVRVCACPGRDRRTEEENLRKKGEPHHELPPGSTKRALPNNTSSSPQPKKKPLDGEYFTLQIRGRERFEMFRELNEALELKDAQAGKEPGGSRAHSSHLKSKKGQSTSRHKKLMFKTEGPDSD
Outline: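 NCI-H358 cells pre-induced 24 h with 10 ng/ml doxycycline for eGFP-delta133p53alpha, plated dox-free and exposed 24 h at 37C to titrated compounds. Fixed, Hoechst-stained; gated GFP peak intensity by laser scanning cytometry, normalized to DMSO (0%) and 57.5 uM 5-azacytidine (100%).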

[2] = target: Cellular tumor antigen p53 (Homo sapiens) (UniProt P04637); assay: Primary qHTS for small molecule compounds that upregulate eGFP-tagged delta133p53alpha (in C-terminal) cells. (AID 2060324); further: potency means the concentration at half of the fitted maximal effect
Outline: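 Concentration-response screen: compounds titrated onto pre-induced NCI-H358 D133p53a-eGFP cells, incubated one day, fixed with 3.5% PFA. Per-cell GFP peak intensity was gated, then normalized against intraplate controls.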

[3] = target: Aldehyde dehydrogenase, mitochondrial (Homo sapiens) (UniProt P05091); assay: qHTS for Inhibitors of the Aldehyde Dehydrogenase Family (ALDH2) Validation screens (AID 2061302; active means well fitted inhibition curve with a large enough effect; title and protocol of this record describe different tests;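 further: plate controls were DMSO vehicle for no effect and maximal DPI positive control response for full effect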)
[4] = target: Retinaldehyde dehydrogenase 3 (Homo sapiens) (UniProt P47895); assay: qHTS for Inhibitors of the Aldehyde Dehydrogenase Family (ALDH1A3) Validation screen (AID 2061312); further: on the % scale 0 is the no-effect control and ±100 the full control effect; nearly all actives have a fitted effect of over 45% in size
[5] = BET inhibitor-based combinations targeting novel dependencies in MECOM-rearranged (r) AML: SET-2 cell line (AID 2202231); details: SET-2 AML cells viability, CellTiter-Glo luminescence, 48 h; viability: stronger effect = lower value, series mostly up to about 46 µM;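 further: plate controls were DMSO treated cells for no effect and wells without cells for full effect; nearly all actives have a fitted effect of over 35% in size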
Outline: (§1)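 Viability of cells (500 per well) is scored by luminescent CellTiter-Glo at 48 hr post-dosing. Eleven-point titrations are normalized to DMSO and empty controls and reduced to AUC values.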

[6] = BET inhibitor-based combinations targeting novel dependencies in MECOM-rearranged (r) AML: OCI-AML3 cell line (AID 2202232); details: Potency: OCI-AML3 viability;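 further: series mostly up to about 46 µM; plate controls were DMSO vehicle wells for no effect and wells without cells for full effect; nearly all actives have a fitted effect of over 35% in size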
Outline: as §1

[7] = BET inhibitor-based combinations targeting novel dependencies in MECOM-rearranged (r) AML: MV-4-11 cell line (AID 2202233);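 further: plate controls were DMSO for no effect and blank wells for full effect; nearly all actives have a fitted effect of over 45% in size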
Outline: (§2)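 Using pin-tool transfer, drugs were added in 11 doses to cells (500/well), incubated 48 hr, and assessed with CellTiter-Glo. Z-AUC is a mean-centring transformation applied separately to each screened line.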

[8] = BET inhibitor-based combinations targeting novel dependencies in MECOM-rearranged (r) AML: HNT-34 cell line (AID 2202234);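 further: plate controls were vehicle wells for no effect and cell-free wells for full effect; nearly all actives have a fitted effect of over 35% in size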
Outline: as §2

[9] = BET inhibitor-based combinations targeting novel dependencies in MECOM-rearranged (r) AML: UCSD-AML1 cell line (AID 2202235);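 further: series mostly up to about 46 µM; plate controls were DMSO vehicle wells for no effect and blank wells for full effect; nearly all actives have a fitted effect of over 40% in size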
Outline: as §2

[10] = BET inhibitor-based combinations targeting novel dependencies in MECOM-rearranged (r) AML: AML-194 cell line (AID 2202237;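 further: plate controls were vehicle wells for no effect and wells without cells for full effect; nearly all actives have a fitted effect of over 40% in size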)
Outline: as §1

[11] = BET inhibitor-based combinations targeting novel dependencies in MECOM-rearranged (r) AML: AML-191 cell line (AID 2202236;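 further: plate controls were vehicle wells for no effect and wells without cells for full effect; nearly all actives have a fitted effect of over 35% in size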)
Outline: as §1

[12] = target: Aldehyde dehydrogenase, mitochondrial (Homo sapiens) (UniProt P05091); assay: qHTS for Inhibitors of the Aldehyde Dehydrogenase Family (ALDH2) Confirmatory screens (AID 2061303; active means well fitted inhibition curve with a large enough effect; title and protocol of this record describe different tests; further: on the % scale 0 is the no-effect control and ±100 the full control effect; nearly all actives have a fitted effect of over 45% in size)
[13] = qHTS for Inhibitors of the Aldehyde Dehydrogenase Family (ALDH1A2, ALDH1A3, ALDH2, ALDH3A1) (AID 2061307); further: nearly all actives have a fitted effect of over 50% in size; on Potency: test system not described further here; potency means the concentration at half of the fitted maximal effect
[14] = target: Retinaldehyde dehydrogenase 3 (Homo sapiens) (UniProt P47895); assay: qHTS for Inhibitors of the Aldehyde Dehydrogenase Family (ALDH1A3) Confirmatory screens (AID 2061311); further: nearly all actives have a fitted effect of over 60% in size; further: potency means the concentration at half of the fitted maximal effect
[15] = target: Retinal dehydrogenase 2 (Homo sapiens) (UniProt O94788); assay: qHTS for Inhibitors of the Aldehyde Dehydrogenase Family (ALDH1A2) Confirmation screens (AID 2061314); further: nearly all actives have a fitted effect of over 65% in size; further: potency means the concentration at half of the fitted maximal effect
[16] = target: Aldehyde dehydrogenase 1A1 (Homo sapiens) (UniProt P00352); assay: qHTS for Inhibitors of the Aldehyde Dehydrogenase Family (ALDH1A1) Confirmatory screens (AID 2061316); further: nearly all actives have a fitted effect of over 65% in size; further: potency means the concentration at half of the fitted maximal effect
[17] = target: Aldehyde dehydrogenase, mitochondrial (Homo sapiens) (UniProt P05091); assay: qHTS for Inhibitors of the Aldehyde Dehydrogenase Family (ALDH2) Primary screen (AID 2061308);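 further: plate controls were vehicle for no effect and reference inhibitor for full effect; nearly all actives have a fitted effect of over 55% in size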
[18] = target: Retinaldehyde dehydrogenase 3 (Homo sapiens) (UniProt P47895); assay: qHTS for Inhibitors of the Aldehyde Dehydrogenase Family (ALDH1A3) Primary screen (AID 2061315);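 further: plate controls were DMSO vehicle for no effect and reference inhibitor for full effect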

CCCN1CCC[C@H](c2cccc(O)c2)C1
inactive: activation [1] 4.78% | Potency [2] | Potency [3] | Potency [4]

CC(C)(C)OC(=O)NC1[C@H]2CNC[C@@H]12 (stereo partly specified)
inactive: activation [1] -12.9% | Potency [3]

COC(=O)[C@@H](N)CCCN=C(N)N[N+](=O)[O-]
inactive: activation [1] -9.21% and -14.8% | Potency [2] | Potency [3] | Potency [4] | viability [5] 109% | Potency [6] | Potency [7] | Potency [8] | Potency [9] | Potency [10]

Cc1sc2ccccc2c1CC1=NCCN1
inactive: activation [1] -35.5% | Potency [2] | Potency [3] | Potency [4]

CCCN1CCO[C@@H]2c3cc(O)ccc3OC[C@H]21
inactive: activation [1] -9.95% | Potency [2] | Potency [3] | viability [5] 92% | Potency [9] | Potency [11]

N=C(N)c1ccc(CS(=O)(=O)F)cc1
inactive: activation [1] 3.92% | Potency [3]

NCc1cc(=O)[nH]o1
inactive: activation [1] 11.2% | Potency [2] | Potency [3] | Potency [4]

CCCN(CCC)C1CCc2cccc(O)c2C1 (stereo unspecified)
inactive: activation [1] 29.8% | Potency [2] | Potency [3] | Potency [4]

C[N+]1(C)CCN(c2ccccc2)CC1
inactive: activation [1] -0.912% | Potency [3]

CC(C)c1cccc(C(C)C)c1O
inactive: activation [1] 0.683% and -5.08% and -18.8% | Potency [2] | Potency [3] | Potency [4] | viability [5] 105% | Potency [7] | Potency [8] | Potency [10]

COc1ccccc1N1CCNCC1
inactive: activation [1] -15.9% and 0.526% | Potency [3]

C[C@H](Cc1ccc2c(c1)OC(C(=O)O)(C(=O)O)O2)NC[C@H](O)c1cccc(Cl)c1
inactive: activation [1] -6.85% | Potency [2] | Potency [3] | Potency [4]

CC(C)=CCOc1c2occc2cc2ccc(=O)oc12
inactive: activation [1] -10.9% and -24.3% | Potency [2] | Potency [3] | Potency [4]

NCCc1c[nH]c2ccccc12
inactive: activation [1] -5.39% | Potency [2] | Potency [3] | Potency [4]

NC(=O)CN1CC(O)CC1=O (stereo unspecified)
inactive: activation [1] -34.2% | Potency [2] | Potency [3] | Potency [4]

CNCCc1c[nH]c2ccc(O)cc12
inactive: activation [1] -26.4% | Potency [2] | Potency [3] | Potency [4]

NCC(CP(=O)(O)O)c1ccc(Cl)cc1 (stereo unspecified)
inactive: activation [1] -1.72% | Potency [2] | Potency [3] | Potency [4]

NCCc1c[nH]c2ccc(C(N)=O)cc12
inactive: activation [1] -19.7% | Potency [2] | Potency [3] | Potency [4]

CCCN(CCC)C1Cc2cc(OC)c(OC)cc2C1
inactive: activation [1] -2.4% | Potency [2] | Potency [3] | Potency [4]

C[C@H](N)CN1CCc2ccc(Br)cc21
inactive: activation [1] 5.22% | Potency [2] | Potency [3] | Potency [4]

CN1CC[C@@]2(C)c3cc(OC(=O)Nc4ccccc4)ccc3N(C)[C@@H]12
active: Potency [13] 8.96 µM
inactive and 7.98 µM (active): Potency [14]
inactive and 5.65 µM (active): Potency [15]
inactive: activation [1] 26.7% | Potency [2] | Potency [12]

NC(=NCCC[C@H](N)C(=O)O)N[N+](=O)[O-]
inactive: activation [1] -32.4% | Potency [2] | Potency [3] | Potency [4]

Cc1cccc(C)c1NC(=O)CN1CCCC1=O
inactive: activation [1] -17.7% and -15.1% and -5.58% | Potency [2] | Potency [3] | Potency [4] | viability [5] 109% | Potency [6] | Potency [8] | Potency [9] | Potency [11] | Potency [10]

CCOC(=O)c1ncn2c1[C@@H]1CCCN1C(=O)c1cc(OC)ccc1-2
inactive: activation [1] 2.15% | Potency [2] | Potency [12] | Potency [13] | Potency [14] | Potency [15] | Potency [16]

N#CCCN
inactive: activation [1] 1.42% | Potency [3]

C[C@]12Cc3cn4c(nc3C=C1CCC1C2CC[C@@]2(C)[C@H]1CC[C@@]2(O)C#N)nc1ccccc14 (stereo partly specified)
active: Potency [2] 30.1 µM | Potency [16] 12.7 µM
inactive: activation [1] -9.64% | Potency [3]

O=C(N[C@H]1CN2CCC1CC2)c1ccc(Cl)cc1
inactive: Potency [17] | Potency [18] | viability [5] 112% | Potency [6] | Potency [7] | Potency [8] | Potency [11] | Potency [10]

CN(N=O)c1cc(O)ccc1O
active: Potency [14] 0.634 µM

CCCN1CCc2cccc3c2[C@H]1Cc1ccc(O)c(O)c1-3
active: Potency [14] 22.5 µM

CCc1[nH]c2ccc(OC)cc2c1CCN(C)C
inactive: activation [1] 8.59% | Potency [12] | Potency [17] | Potency [14]
